From PubChem BioAssay AID588331 (National Center for Advancing Translational Sciences (NCATS), 2011) come the findings set out here.

Inconclusive results are not listed. Activity calls are given as the source filed them. Calls follow the shape of the dose curve; as a rule, active = well fitted inhibition curve with a large enough effect; inconclusive = small, poorly fitted or top-dose-only effect; inactive = flat fitted curve, though single readings scatter.

For the test, the system named is Trypanosoma brucei 6-phosphofructokinase (PFK). Description: Confirmatory Assay to Find Inhibitors of T. brucei phosphofructokinase: High F6P. The note with it: Kinase-Glo luminescence; series mostly up to 57.5 µM. The text has this: Various species of the protozoan family Trypanosomatidae are responsible for a range of serious human diseases in tropical and subtropical areas of the world. […] Many of the disorders caused by trypanosomatids are fatal if left untreated, but most currently used drugs are inefficient and toxic. […] Oxidative metabolism involving the mitochondrial tricarboxylic acid cycle and oxidative phosphorylation are repressed in these parasites, and recent RNA interference (RNAi) experiments have shown that even partial depletion of certain individual glycolytic enzymes can lead to the death of cultured parasites. One such glycolytic enzyme, phosphofructokinase (PFK), catalyzes the formation of fructose-1,6-bisphosphate (F1,6BP) and ADP from fructose-6-phosphate (F6P) and ATP, and in many metabolic circumstances makes an important contribution to the control of flux through the glycolytic pathway. As a specific glycolytic target, PFK is particularly attractive as it catalyzes the first irreversible step in glycolysis, and structural and kinetic studies have shown very substantial and essential differences from corresponding host enzymes, allowing for the discovery of parasite-selective inhibitors. A luminescent secondary assay was also performed that used luciferase-based nucleotide detection (ADP-Glo, Promega) similar to the qHTS, but that alternatively used saturating concentrations (10x Km concentrations) of ATP or F6P to determine if inhibitor potencies were shifted due to particular substrate competition. […] NIH Molecular Libraries Probe Production Network [MLPCN] NIH Chemical Genomics Center [NCGC] Grant: 1 R03 MH092153-01 PI Name: Malcolm Walkinshaw, University of Edinburgh
Substrate buffer was dispensed into white, solid 1536-well plates at 3 uL/well in 0.1M triethanolamine (TEA) buffer, pH 8.0, containing final concentrations of 5 mM MgCl2 and 0.01% Tween20. Standard substrate buffer contained 0.5 mM fructose-6-phosphate (F6P) and 0.1 mM ATP, high ATP substrate buffer contained 0.5 mM fructose-6-phosphate (F6P) and 1mM ATP, high F6P substrate buffer contained 5mM fructose-6-phosphate (F6P) and 0.1 mM ATP, and high ATP/F6P buffer contained 5 mM fructose-6-phosphate (F6P) and 1 mM ATP. Then, 23 nl of compounds or DMSO were delivered to each well using a pin tool. One uL of T. brucei PFK (0.1 M TEA, 0.01% Tween20, 0.1% bovine serum albumin (BSA) and 1.25 nM PFK, final concentrations) was then dispensed, and plates were incubated at room temperature for 45 min. The luminescent detection reagent, Kinase-Glo Plus (Promega), was then added at 2ul/well and incubated for ten minutes at room temperature. The plates were measured on a ViewLux plate reader for luminescent signal using a clear filter with a one second exposure. The %Activity was determined from the corrected luminescence values. 1x (1.25nM) and 0x PFK enzyme controls (untreated) were included to normalize %Activity of identified inhibitors; 0x enzyme values corresponded to 100%Activity (full inhibition), while 1x PFK enzyme values were used to normalize 0% Activity (no inhibition).
(Kinase-Glo measures the ATP left after a reaction by luminescence.)
Regarding `Cc1cc(N(C)S(=O)(=O)c2ccc(NC(=O)Cc3ccc(Cl)c(Cl)c3)cc2)no1`, the Potency is 16.3 µM (active).

For the compound `Cc1cc(NS(=O)(=O)c2ccc(NC(=O)Cc3ccc(Cl)cc3)cc2)no1`, the Potency was 20.6 µM (active).

As for `O=C(Cc1ccc(Cl)c(Cl)c1)Nc1ccc(S(=O)(=O)O)cc1`, the Potency is 5.17 µM (active).

Turning to `Cc1cc(NS(=O)(=O)CCNC(=O)Cc2ccc(Cl)c(Cl)c2)no1`, the Potency result is “inactive”.

With `Cc1cc(NS(=O)(=O)c2ccc(NC(=O)Cc3ccc(Cl)c(Cl)c3)cc2)n(C)n1`, the Potency is 13 µM (active).

Take `Cc1cc(NS(=O)(=O)c2ccc(N(C)C(=O)Cc3ccc(Cl)c(Cl)c3)cc2)no1`: the Potency is 10.3 µM (active).

On to `Cc1cc(NS(=O)(=O)c2ccc(C(=O)NCc3ccc(Cl)c(Cl)c3)cc2)no1`, for which the Potency is 25.9 µM (active).

Consider `Cc1cc(NS(=O)(=O)c2ccc(NC(=O)Cc3ccc(Cl)c(F)c3)cc2)no1`, for which the Potency is 8.19 µM (active).

For `CCOC(=O)c1cccc(NS(=O)(=O)c2ccc(NC(=O)Cc3ccc(Cl)c(Cl)c3)cc2)c1`, the Potency result is “inactive”.

In the case of `Cc1cc(NS(=O)(=O)C2CCN(C(=O)Cc3ccc(Cl)c(Cl)c3)CC2)no1`, the Potency entry is “inactive”.

Regarding `O=C(Cc1ccc(Cl)c(Cl)c1)Nc1ccc(S(=O)(=O)Nc2cccc(C(=O)O)c2)cc1`, the Potency was 4.61 µM (active).

In the case of `Cc1cc(NS(=O)(=O)Cc2ccc(NC(=O)Cc3ccc(Cl)c(Cl)c3)cc2)no1`, the Potency was 16.3 µM (active).

Take `O=C(Cc1ccc(Cl)c(Cl)c1)Nc1ccc(S(=O)(=O)Nc2ccc(C(=O)O)cc2)cc1`: the Potency was 4.11 µM (active).

On to `O=C(Cc1ccc(Cl)c(Cl)c1)Nc1ccc(S(=O)(=O)Nc2cccc(O)c2)cc1`, for which the Potency was 14.6 µM (active).

`O=C(Cc1ccc(Cl)c(Cl)c1)Nc1ccc(S(=O)(=O)Nc2ccn[nH]2)cc1`: the Potency is 5.8 µM (active).

As to `Cc1cc(NS(=O)(=O)c2ccc(NC(=O)C(C)(C)c3ccc(Cl)c(Cl)c3)cc2)no1`, the Potency result was “inactive”.

In the case of `Cc1cc(NC(=O)c2csc(NC(=O)Cc3ccc(Cl)c(Cl)c3)n2)no1`, the Potency entry is “inactive”.

For `Cc1cc(NS(=O)(=O)c2ccc(NC(=O)Cc3ccc(Cl)c(Cl)c3)cc2)on1`, the Potency was 3.26 µM (active).

Regarding `O=C(Cc1ccc(Cl)c(Cl)c1)Nc1ccc(S(=O)(=O)Nc2ccon2)cc1`, the Potency is 2.06 µM (active).

As to `Cc1cc(N[S+](=O)([O-])c2ccc3cc(NC(=O)Cc4ccc(Cl)c(Cl)c4)ccc3c2)no1`, the Potency is 36.6 µM (active).

Consider `Cc1cc(NS(=O)(=O)c2ccc(NS(=O)(=O)Cc3ccc(Cl)c(Cl)c3)cc2)no1`, for which the Potency entry is “inactive”.

Regarding `O=C(Cc1ccc(Cl)c(Cl)c1)Nc1ccc(S(=O)(=O)Nc2cncnc2)cc1`, the Potency was 9.19 µM (active).

Consider `Cc1cc(NS(=O)(=O)c2ccc(NC(=O)Cc3ccc(Cl)c(Cl)c3)cc2)no1`, for which the Potency is 3.66 µM (active).

For `Cc1cc(NS(=O)(=O)c2ccc(NC(=O)Cc3ccc(Cl)c(C(F)(F)F)c3)cc2)no1`, the Potency was 5.8 µM (active).

In the case of `Cc1cc(NS(=O)(=O)c2ccc(NC(=O)Cc3ccc(C)c(C)c3)cc2)no1`, the Potency result is “inactive”.

Consider `Cc1cc(NC(=O)c2ccc(NC(=O)Cc3ccc(Cl)c(Cl)c3)cc2)no1`, for which the Potency result was “inactive”.

As to `COc1ccc(CC(=O)Nc2ccc(S(=O)(=O)Nc3cc(C)on3)cc2)cc1OC`, the Potency result is “inactive”.

Consider `COc1ccc(CC(=O)Nc2ccc(S(=O)(=O)Nc3cc(C)on3)cc2)cc1C`, for which the Potency entry is “inactive”.

For the compound `Cc1cc(NS(=O)(=O)c2ccc(NC(=O)c3ccc(Cl)c(Cl)c3)cc2)no1`, the Potency entry was “inactive”.

In the case of `Cc1cc(NS(=O)(=O)c2ccc(NC(=O)Cc3ccccc3)cc2)no1`, the Potency entry is “inactive”.

As to `Cc1cc(N[S+](=O)([O-])c2ccc(NC(=O)Cc3ccc(Cl)nc3)cc2)no1`, the Potency entry was “inactive”.
